Experimental data published in paper PMC5700166.

These sequences were tested against GST-Hu-p50 (Homo sapiens, UniProt P19838 7-356) (assay: protein-binding microarray (PBM); PBM: ~300 nM protein, 6 mM HEPES pH 7.8, 80 mM KCl, 0.5 mM EDTA, 0.5 mM EGTA, 6% glycerol, 35 ng/ul poly-dIdC, 1% milk, 1 h, room temperature; Ap Aiptasia and Nv Nematostella (sea anemones) / Co Capsaspora / Aq Amphimedon (sponge) / Dm Drosophila / Hu human; RHD is the Rel homology domain; high values mean tight binding). Details: dsDNA, one strand shown.
Sequence of GST-Hu-p50 (P19838 7-356): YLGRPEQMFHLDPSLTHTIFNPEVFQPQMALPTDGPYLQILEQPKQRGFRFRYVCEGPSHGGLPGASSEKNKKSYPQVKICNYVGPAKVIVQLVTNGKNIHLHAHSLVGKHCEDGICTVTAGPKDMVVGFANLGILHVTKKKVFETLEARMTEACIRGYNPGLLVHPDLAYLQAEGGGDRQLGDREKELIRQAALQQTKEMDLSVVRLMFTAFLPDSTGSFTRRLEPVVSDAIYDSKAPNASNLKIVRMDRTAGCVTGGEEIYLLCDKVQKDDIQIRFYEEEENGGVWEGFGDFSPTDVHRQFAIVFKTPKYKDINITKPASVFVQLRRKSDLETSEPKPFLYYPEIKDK
“CCGATTAACATCACGGAATTTTCTGATGTTAATCGGGTCTTGATTCGCTTGACGCTGCTG” gave a binding signal of 1.13 z-score. Sequence “CCGATTAACATCAGGCGGTAAGGTGATGTTAATCGGGTCTTGATTCGCTTGACGCTGCTG” has a binding signal of 1.29 z-score. Sequence “CCGATTAACATCAACCAATCCCCTGATGTTAATCGGGTCTTGATTCGCTTGACGCTGCTG” has a binding signal of 4.9 z-score. “CCGATTAACATCAAGAGTTCCCCTGATGTTAATCGGGTCTTGATTCGCTTGACGCTGCTG” gave a binding signal of 5.23 z-score. Sequence “CCGATTAACATCAGGGGTTACACTGATGTTAATCGGGTCTTGATTCGCTTGACGCTGCTG” has a binding signal of 1.37 z-score. Work on “CCGATTAACATCAATTGGGAAATTGATGTTAATCGGGTCTTGATTCGCTTGACGCTGCTG” yielded a binding signal of 2.69 z-score. In the case of “CCGATTAACATCACCGAACTAACTGATGTTAATCGGGTCTTGATTCGCTTGACGCTGCTG”, the binding signal was 1.23 z-score. “CCGATTAACATCACCATTTTCCCTGATGTTAATCGGGTCTTGATTCGCTTGACGCTGCTG” was tested, and the binding signal was 3.64 z-score. With “CCGATTAACATCAGGAAACACCCTGATGTTAATCGGGTCTTGATTCGCTTGACGCTGCTG” the binding signal was 3.48 z-score. “CCGATTAACATCATTCCACCAGGTGATGTTAATCGGGTCTTGATTCGCTTGACGCTGCTG” showed a binding signal of 1.04 z-score. With “CCGATTAACATCAGGGGAACTAATGATGTTAATCGGGTCTTGATTCGCTTGACGCTGCTG” the binding signal was 4.28 z-score. “CCGATTAACATCAGGGGAACCTATGATGTTAATCGGGTCTTGATTCGCTTGACGCTGCTG” gave a binding signal of 4.74 z-score. In the case of “CCGATTAACATCACCCACCGATTTGATGTTAATCGGGTCTTGATTCGCTTGACGCTGCTG”, the binding signal was 1.08 z-score. Work on “CCGATTAACATCAAGGTATTTCCTGATGTTAATCGGGTCTTGATTCGCTTGACGCTGCTG” yielded a binding signal of 1.29 z-score.
